This passage reports composite z-score and z-score results from PubChem BioAssay.

In assay [1] the test system is Wnt5a (protein binding on small-molecule microarray). Kind of assay: small molecules binding Wnt5a protein – biophysical, small-molecule microarray, 635/667 nm fluorescence, primary screen (AID 1142).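 Further: fluorescence read at 667 nm with signal to noise per printed feature.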 The note with it: 635 nm fluorescence, higher = more signal.
The nature of assay [2]: ATP-based viability of Huh7 replicon cells – cell-based, CellTiter-Glo luminescence, basal, 48 h, cytotoxicity control for HCV replication inhibitor project, primary screen (AID 1143).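 Further: Huh7 hepatoma cells carrying a hepatitis C replication reporter with no stimulus; test concentration not given here.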 The note with it: higher = more signal, called active from +8 up or from −8 down. (In general: Replicon systems follow genome replication, usually without infectious particles.)
The nature of assay [3]: Pseudomonas biofilm growth suppression – PAO1 strain, BacTiter-Glo luminescence, LB-PBS, primary screen (AID 1144). The note with it: P. aeruginosa PAO1 biofilm, 12 h, higher = more signal.
Assay [4] is described as follows: basal CRE-LacZ reporter activity in PC12 – cell-based, unstimulated, primary screen (AID 1145). As to conditions: no forskolin, luminescence, 4.5 h, higher = more signal, called active from +8 up or from −8 down.
Assay [5] in a line: forskolin-driven CRE-LacZ activity in PC12 – cell-based, CRE-LacZ reporter, forskolin-stimulated, primary screen (AID 1146).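 Further: PC12 cells with 6xCRE LacZ reporter stimulated by forskolin 10 µM; beta-galactosidase reporter signal reflecting CREB driven transcription.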 The note with it: luminescence, 4.5 h, higher = more signal, called active from +8 up or from −8 down.
Assay [6] has as its target Streptavidin (Streptomyces avidinii) (UniProt P22629). Kind of assay: compounds binding control protein streptavidin – biophysical, small-molecule microarray, 635/667 nm fluorescence, artefact control for SMM compound annotation, primary screen (AID 1147).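 Further: signal reflects streptavidin binding to arrayed compounds as a control protein.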 As to conditions: higher = more signal.
The nature of assay [7]: probe aInhba binding on compound microarray – biochemical, small-molecule microarray, 635/667 nm fluorescence, primary screen (AID 1148).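 Further: score merges 667nm spot fluorescence with signal-to-noise for antibody binding to printed compounds.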 The note with it: higher = more signal.
In assay [8] the target is Torsin-1A (Homo sapiens) (UniProt O14656). In words: TOR1A wild-type binding on microarray – cell lysate, small-molecule microarray, lysate, 635/667 nm, primary screen (AID 1149). As to conditions: COS7 hTOR1A-WT lysate, 635 nm fluorescence, higher = more signal.
Assay [9] shares this target. In words: torsin A mutant lysate binding on microarrays – cell lysate, small-molecule microarray, COS7 lysate, 635/667 nm fluorescence, primary screen (AID 1150).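 Further: score pools 667 nm emission and signal to noise measuring lysate protein binding.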 The note with it: COS7 hTOR1A mutant lysate, 635 nm fluorescence, higher = more signal.
In assay [10] the test system is Sonic hedgehog protein (Shh). Kind of assay: Sonic hedgehog microarray binding compounds – biochemical, small-molecule microarray, 635/667 nm fluorescence, primary screen (AID 1151).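 Further: Shh protein binding to compounds spotted on small-molecule microarray slides; score combines spot fluorescence intensity with signal-to-noise across triplicate slides.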 As to conditions: 635 nm fluorescence, higher = more signal.
Assay [11] in a line: optical density shifts of acrAB sulA E. coli – strain DRC41, OD650, 48 h, E. coli filamentation inducer project, primary screen (AID 1152).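 Further: E. coli MC1000 strain DRC41 lacking acrAB efflux pump and sulA.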 The note with it: higher = more signal, called active from +8 up or from −8 down.
Assay [12] can be described thus: probe aLefty1 binding on compound microarray – biochemical, small-molecule microarray, 635/667 nm fluorescence, primary screen (AID 1153).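 Further: score merges spot fluorescence with signal-to-noise ratio from the scanned slide images.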 As to conditions: higher = more signal.
The nature of assay [13]: plasmodial surface anion channel blockers, osmotic lysis – cell-based, P. falciparum Indochina, OD700, 1 h, primary screen (AID 1154). The note with it: P. falciparum Indochina infected RBC osmotic lysis, higher = more signal, called active from +8 up or from −8 down.
Assay [14] can be described thus: plasmodial surface anion channel blockers, osmotic lysis – cell-based, P. falciparum Indochina, OD700, 2 h, primary screen (AID 1155).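 Further: lysis reports solute entry through the parasite surface anion channel PSAC.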 The note with it: P. falciparum Indochina infected erythrocytes, higher = more signal, called active from +8 up or from −8 down.
A short description of assay [15]: changes in parasitized red cell lysis, either direction – P. falciparum Indochina, OD700, 3 h, PSAC antagonist project, primary screen (AID 1156). As to conditions: P. falciparum-infected erythrocytes, osmotic lysis, higher = more signal, called active from +8 up or from −8 down.
The nature of assay [16]: plasmodial surface anion channel blockers, osmotic lysis – cell-based, P. falciparum Indochina, OD700, 18 h, primary screen (AID 1157). As to conditions: P. falciparum Indochina infected erythrocytes, osmotic lysis OD700, 18 h; higher = more signal, called active from +8 up or from −8 down.
The nature of assay [17]: S6 kinase pathway phospho-S6 level changes – cell-based, A549, cytoblot, luminescence, serum-stimulated, primary screen (AID 1158).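 Further: serum-stimulated A549 lung adenocarcinoma cells; signal is phosphorylated S6 detected by cytoblot immunostaining with HRP secondary.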 The note with it: 5 h, higher = more signal.
For assay [18], the target named is NADPH oxidase 2 (Homo sapiens) (UniProt P04839). In words: compounds shifting NOX2 Amplex Red fluorescence – cell-based, HEK293-NOX2, PMA-stimulated, NOX inhibitor project, primary screen (AID 1159). Further: test concentration not given here. The note with it: 45 min, higher = more signal, called active from +8 up or from −8 down.
Assay [19] concerns the target NADPH oxidase 4 (Homo sapiens) (UniProt Q9NPH5). In words: compounds shifting NOX4 Amplex Red fluorescence – cell-based, HEK293-NOX4, tetracycline-induced, NOX inhibitor project, primary screen (AID 1160). The note with it: HEK293-NOX4, Amplex Red H2O2 fluorescence, 45 min; higher = more signal, called active from +8 up or from −8 down.
Assay [20] deals with NADPH oxidase 5 (Homo sapiens) (UniProt Q96PH1). In words: compounds shifting NOX5 Amplex Red fluorescence – cell-based, HEK293-NOX5, NOX inhibitor project, primary screen (AID 1161). The note with it: HEK293-NOX5, ionomycin, 45 min, higher = more signal.

Calls of active or inactive are those of the source. Unless noted, how the calls were made is not given here.

NADPH oxidase 2 (Homo sapiens), sequence (P04839 whole entry, looked up): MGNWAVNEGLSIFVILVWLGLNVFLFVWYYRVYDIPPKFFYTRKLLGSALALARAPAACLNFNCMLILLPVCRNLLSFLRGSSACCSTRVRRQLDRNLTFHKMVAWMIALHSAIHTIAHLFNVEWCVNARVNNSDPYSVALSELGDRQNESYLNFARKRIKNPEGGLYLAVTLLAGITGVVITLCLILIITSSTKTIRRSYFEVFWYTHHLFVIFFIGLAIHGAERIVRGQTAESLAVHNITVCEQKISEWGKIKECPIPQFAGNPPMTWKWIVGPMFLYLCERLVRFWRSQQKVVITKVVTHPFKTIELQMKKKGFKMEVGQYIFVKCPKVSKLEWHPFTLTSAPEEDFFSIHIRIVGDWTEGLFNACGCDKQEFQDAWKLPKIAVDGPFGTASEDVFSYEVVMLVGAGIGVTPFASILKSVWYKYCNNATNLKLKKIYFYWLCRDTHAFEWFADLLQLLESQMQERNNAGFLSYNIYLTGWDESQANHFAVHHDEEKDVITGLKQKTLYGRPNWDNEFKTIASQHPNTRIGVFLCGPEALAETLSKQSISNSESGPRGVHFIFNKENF
Torsin-1A (Homo sapiens), sequence (O14656 whole entry, looked up): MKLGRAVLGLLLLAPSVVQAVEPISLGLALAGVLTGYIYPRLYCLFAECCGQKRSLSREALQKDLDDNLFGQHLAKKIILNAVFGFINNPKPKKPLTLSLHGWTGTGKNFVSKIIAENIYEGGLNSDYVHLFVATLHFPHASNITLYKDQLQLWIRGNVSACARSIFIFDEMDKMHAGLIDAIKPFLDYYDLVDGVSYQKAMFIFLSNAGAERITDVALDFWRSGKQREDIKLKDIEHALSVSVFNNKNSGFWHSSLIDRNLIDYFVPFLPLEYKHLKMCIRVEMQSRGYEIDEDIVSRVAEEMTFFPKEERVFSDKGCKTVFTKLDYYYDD
NADPH oxidase 5 (Homo sapiens), sequence (Q96PH1 whole entry, looked up): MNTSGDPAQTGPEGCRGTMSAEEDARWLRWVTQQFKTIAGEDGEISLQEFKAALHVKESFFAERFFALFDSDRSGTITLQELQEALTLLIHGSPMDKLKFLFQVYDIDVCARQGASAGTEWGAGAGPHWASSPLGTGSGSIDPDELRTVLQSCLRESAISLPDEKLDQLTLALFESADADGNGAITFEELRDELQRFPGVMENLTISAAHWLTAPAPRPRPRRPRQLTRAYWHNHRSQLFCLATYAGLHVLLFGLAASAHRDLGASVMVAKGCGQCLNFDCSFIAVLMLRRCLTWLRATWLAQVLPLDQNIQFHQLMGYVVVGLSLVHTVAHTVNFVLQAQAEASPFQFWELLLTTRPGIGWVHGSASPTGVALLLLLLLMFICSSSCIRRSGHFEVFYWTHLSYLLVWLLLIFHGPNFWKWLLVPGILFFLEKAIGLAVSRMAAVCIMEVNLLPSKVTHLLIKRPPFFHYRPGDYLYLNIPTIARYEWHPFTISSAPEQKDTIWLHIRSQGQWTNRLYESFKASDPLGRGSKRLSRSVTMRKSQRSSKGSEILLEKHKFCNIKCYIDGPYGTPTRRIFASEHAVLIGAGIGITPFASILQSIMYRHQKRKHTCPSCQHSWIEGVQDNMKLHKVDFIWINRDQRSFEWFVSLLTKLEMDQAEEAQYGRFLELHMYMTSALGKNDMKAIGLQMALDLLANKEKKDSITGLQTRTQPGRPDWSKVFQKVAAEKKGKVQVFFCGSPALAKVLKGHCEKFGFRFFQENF
Streptavidin (Streptomyces avidinii), sequence (P22629 whole entry, looked up): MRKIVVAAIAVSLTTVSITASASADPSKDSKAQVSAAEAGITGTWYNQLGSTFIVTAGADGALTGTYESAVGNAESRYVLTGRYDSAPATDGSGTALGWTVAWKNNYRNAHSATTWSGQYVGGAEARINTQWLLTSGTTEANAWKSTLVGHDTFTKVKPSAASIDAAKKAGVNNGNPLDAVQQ
NADPH oxidase 4 (Homo sapiens), sequence (Q9NPH5 whole entry, looked up): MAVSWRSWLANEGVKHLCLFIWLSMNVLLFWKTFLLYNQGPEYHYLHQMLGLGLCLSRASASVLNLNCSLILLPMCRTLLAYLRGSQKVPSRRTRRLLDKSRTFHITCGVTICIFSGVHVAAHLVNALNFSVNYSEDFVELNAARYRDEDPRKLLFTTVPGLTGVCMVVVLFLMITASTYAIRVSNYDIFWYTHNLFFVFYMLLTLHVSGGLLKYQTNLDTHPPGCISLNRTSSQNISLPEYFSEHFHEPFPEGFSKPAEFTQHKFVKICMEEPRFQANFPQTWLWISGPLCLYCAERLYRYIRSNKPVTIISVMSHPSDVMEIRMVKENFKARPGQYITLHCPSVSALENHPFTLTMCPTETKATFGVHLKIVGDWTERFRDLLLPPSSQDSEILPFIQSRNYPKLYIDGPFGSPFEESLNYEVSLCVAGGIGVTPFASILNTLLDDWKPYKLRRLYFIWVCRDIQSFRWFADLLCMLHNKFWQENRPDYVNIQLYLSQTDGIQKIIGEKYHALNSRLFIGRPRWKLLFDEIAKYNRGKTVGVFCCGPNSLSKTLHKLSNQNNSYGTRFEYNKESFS

On to `COc1ccc([Si](C)(C)[C@H]2[C@H](CC(=O)N(CCO)Cc3ccccc3)O[C@@]3(C(=O)N(c4ccccc4)c4ccccc43)[C@@H]2C)cc1`, for which the composite z-score is 0.318 in [1]; 0.862 in assay [6]; -0.0986 in [7]; 0.0895 with Torsin-1A (Homo sapiens) [8]; -0.364 with Torsin-1A (Homo sapiens) [9]; 1.2 in assay [10]. In assay [12], the composite z-score was -0.0603. Moreover, the z-score in [2] is -7.96 (inactive); in assay [3], -0.164 (inactive); in assay [4], 16.4 (active); in [5] it was -3.89 (inactive); in [11], -0.79 (inactive); in assay [13], 26.5 (active). In addition, the z-score in assay [14] is 12.9 (active); in assay [15] it was 0.495 (inactive); in assay [16], 2.04 (inactive); in [17] it was 0.297; in [18], -0.0743 (inactive); in assay [19], 0.689 (inactive). The z-score in assay [20] was -1.65.

Take `COC(=O)[C@@]1(Cc2ccc(F)cc2)[C@H]2c3cc(C(=O)N(C)C)n(Cc4ccc(C(F)(F)F)nc4)c3C[C@H]2CN1C(=O)c1ccccc1`: the composite z-score is 0.381 in assay [1]; 1.55 in [6]; 0.36 in assay [7]; 0.516 in the assay with Torsin-1A (Homo sapiens) [8]; 0.717 in the assay with Torsin-1A (Homo sapiens) [9]; 0.521 in [10]. In [12], the composite z-score stood at 0.589. The z-score in assay [2] is -3.01 (inactive); in assay [3] it was 0.857 (inactive); in assay [4] it was 1.91 (inactive); in assay [5] it was 1.13 (inactive); in assay [11] it was -1 (inactive); in [13] it was 1.93 (inactive). Further, the z-score in assay [14] was 0.844 (inactive); in assay [15], 0.893 (inactive); in [16], 0.987 (inactive); in [17], -0.0002; in [18], 0.267 (inactive); in assay [19], 0.32 (inactive). The z-score in assay [20] stood at 0.568.

`C=CCNC(=O)[C@H]1[C@@H]2C(=O)O[C@@H](c3ccccc3)[C@@H](c3ccccc3)N2[C@@H](c2ccc(OCCO)cc2)[C@]12C(=O)N(C(=O)OCCOC)c1ccc(C#CCNC(N)=O)cc12`: the composite z-score in assay [1] is 0.0992; in assay [6] it was 0.286; in assay [7] it was -0.0313; with Torsin-1A (Homo sapiens) [8] it was 0.668; in the assay with Torsin-1A (Homo sapiens) [9], 0.83; in assay [10] it was 0.984. Further, the composite z-score in [12] was 0.298. The z-score was -0.646 (inactive) in [2]; -1.36 (inactive) in [3]; -0.618 (inactive) in [4]; -0.779 (inactive) in assay [5]; 0.33 (inactive) in assay [11]; 2.53 (inactive) in [13]. In addition, the z-score in assay [14] is 0.666 (inactive); in assay [15], 1.09 (inactive); in assay [16] it was 0.83 (inactive); in assay [17], 0.387; in assay [18] it was 1.76 (inactive); in assay [19] it was 1.44 (inactive). For the same compound, the z-score in assay [20] worked out at 0.12.

As to `Cc1ccc(N2C(=O)c3ccccc3[C@@H](C(=O)NCCN3CCOCC3)[C@@H]2c2ccc(CO)cc2)nc1`, the composite z-score in assay [1] is -0.275; in [6], -1.42; in assay [7] it was 0.0051; in the assay with Torsin-1A (Homo sapiens) [8], -2.75; in the assay with Torsin-1A (Homo sapiens) [9], -1.65; in [10] it was 0.179. Moreover, in assay [12], the composite z-score was -0.303. In addition, the z-score is 0.209 (inactive) in assay [2]; -0.479 (inactive) in assay [3]; 0.145 (inactive) in assay [4]; -0.479 (inactive) in assay [5]; 0.279 (inactive) in [11]; 0.443 (inactive) in assay [13]. Also, the z-score is -0.229 (inactive) in [14]; -0.319 (inactive) in [15]; 0.155 (inactive) in assay [16]; -0.334 in [17]; 0.335 (inactive) in [18]; -0.36 (inactive) in assay [19]. Further, in assay [20], the z-score was -1.86.

Consider `C=CCC(OC(C)=O)[C@@H]1[C@@H](N(Cc2ccc(-c3ccccc3)cc2)C(=O)Cc2ccc(OC)cc2)c2cc(OCCCO)ccc2N1C(=O)Cc1ccc(OC)cc1` (stereo not given in full), for which the composite z-score was determined as 0.0361 in assay [1]; 0.222 in assay [6]; 0.169 in assay [7]; 0.172 with Torsin-1A (Homo sapiens) [8]; 0.212 with Torsin-1A (Homo sapiens) [9]; 0.363 in [10]. Further, the composite z-score in [12] worked out at 0.299. Moreover, the z-score in [2] is -1.79 (inactive); in [3], 1.04 (inactive); in assay [4] it was 0.642 (inactive); in [5], 0.482 (inactive); in assay [11], -0.92 (inactive); in assay [13] it was 3.76 (inactive). For the same compound, the z-score in assay [14] is -0.313 (inactive); in assay [15], 0.167 (inactive); in assay [16], 0.141 (inactive); in assay [17], 0.518; in [18] it was -3.55 (inactive); in assay [19], 0.194 (inactive). Besides, the z-score in assay [20] was -0.0291.

As to `O=C(CS)NCCCCCCNC(=O)[C@H]1C[C@H]2C(=O)NCC(=O)N2[C@H]1c1cccc(OCCO)c1`, the composite z-score was 0.497 in [1]; -0.127 in assay [6]; -0.226 in [7]; 0.168 in the assay with Torsin-1A (Homo sapiens) [8]; 0.442 with Torsin-1A (Homo sapiens) [9]; 1.54 in [10]. The compound further yielded a composite z-score in [12] of 0.0797. For the same compound, the z-score in assay [2] is -2.15 (inactive); in [3], -0.525 (inactive); in [4], 0.0084 (inactive); in [5] it was -0.963 (inactive); in assay [11] it was 0.838 (inactive); in [13] it was 2.16 (inactive). Also, the z-score is -0.151 (inactive) in assay [14]; -1.92 (inactive) in [15]; -1.36 (inactive) in assay [16]; 0.21 in assay [17]; 2.14 (inactive) in assay [18]; 1.22 (inactive) in assay [19]. In addition, the z-score in assay [20] turned out to be 0.769.

In the case of `C=CC[C@]1(C(N)=O)N=C(c2ccc(OCCCO)cc2)O[C@H]1c1ccccc1N=[N+]=[N-]`, the composite z-score was determined as 0.423 in assay [1]; 0.489 in assay [6]; 0.0857 in assay [7]; 0.534 with Torsin-1A (Homo sapiens) [8]; 1.62 with Torsin-1A (Homo sapiens) [9]; 0.0211 in [10]. The same compound came in with a composite z-score in assay [12] of 0.408. Moreover, the z-score is -1.05 (inactive) in [2]; 0.348 (inactive) in assay [3]; 0.432 (inactive) in assay [4]; -1.81 (inactive) in [5]; 2.21 (inactive) in assay [11]; 33.4 (active) in assay [13]. For the same compound, the z-score is 30.8 (active) in [14]; 2.17 (inactive) in assay [15]; 9.7 (active) in assay [16]; -0.0547 in assay [17]; -1.77 (inactive) in assay [18]; 0.627 (inactive) in assay [19]. For the same compound, in assay [20], the z-score worked out at 0.189.
